Reference: PubChem BioAssay AID588847 (Broad Institute, 2011)
Potency and affinity values are given separately. Active and inactive are the calls of the source.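 The calls were made as follows: active = compounds lowering luciferase light with a fitted half-maximal dose at most twice the top tested dose; inconclusive = flat fit inhibiting 30 to 70%, or unreliable fit; inactive = the rest.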

Target: Luciferin 4-monooxygenase (Photuris pensylvanica) (UniProt Q27757)
Test: inhibition of Cell Titer Glo luciferase signal – biochemical, luminescence, cherry-picks, counter-screen for HSF-1 reporter inhibitor project, dose response (AID 588847)
Conditions: ATP; series mostly up to 26 µM

Sequence of Luciferin 4-monooxygenase (Photuris pensylvanica) (Q27757 whole entry, looked up): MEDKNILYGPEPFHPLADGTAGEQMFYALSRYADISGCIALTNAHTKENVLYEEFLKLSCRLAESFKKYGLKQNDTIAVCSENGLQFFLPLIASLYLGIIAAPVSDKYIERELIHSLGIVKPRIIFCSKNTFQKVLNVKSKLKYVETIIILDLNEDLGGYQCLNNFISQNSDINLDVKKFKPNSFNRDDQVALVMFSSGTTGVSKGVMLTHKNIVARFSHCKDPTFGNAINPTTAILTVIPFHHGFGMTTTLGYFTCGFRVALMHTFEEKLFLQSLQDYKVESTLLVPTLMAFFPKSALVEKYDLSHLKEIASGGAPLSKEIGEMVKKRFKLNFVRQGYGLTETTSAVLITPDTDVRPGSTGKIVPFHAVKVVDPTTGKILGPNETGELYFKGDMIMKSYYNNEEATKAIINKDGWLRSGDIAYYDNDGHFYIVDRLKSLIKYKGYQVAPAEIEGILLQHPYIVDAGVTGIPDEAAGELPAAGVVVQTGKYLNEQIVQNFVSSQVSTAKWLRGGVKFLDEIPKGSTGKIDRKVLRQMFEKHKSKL

| Structure (SMILES) | outcome |
| --- | --- |
| CC(=O)OCC(=O)[C@@]12OC(C)(C)O[C@@H]1CC1C3C[C@H](F)C4=CC(=O)C=CC4(C)[C@@]3(F)C(O)CC12C (stereo partly drawn) | inactive |
| Cc1ccc(C(=O)Nc2sc(C)c(-c3ccccc3)c2C(N)=O)cc1[N+](=O)[O-] | inactive |
| COC(=O)c1ccccc1NC(=O)c1ccc(-c2ccc(Br)cc2)o1 | inactive |
| O=C(Nc1ccc(F)cc1F)c1cc2nc3c(c(C(F)(F)F)n2n1)CCCC3 | inactive |
| O=[N+]([O-])c1nn(-c2ccc3c(c2)OCCO3)n(O)c1=Nc1ccccc1 | inactive |
| COc1cc([C@@H]2c3cc4c(cc3[C@H](O)[C@H]3COC(=O)[C@H]23)OCO4)cc(OC)c1OC | inactive |
| CC(=O)[C@@]1(O)C(C)CC2C3C=C(C)C4=Cc5c(cnn5-c5ccccc5)C[C@]4(C)C3C(O)C[C@@]21C (stereo partly drawn) | inactive |
| Cc1nc(SCC(=O)Nc2nc3ccccc3s2)c(C#N)c(C)c1C | inactive |
